ChEMBL document CHEMBL3988442, “University of Dundee, Small-Polar-MMV Screening Library” (2021)
Out of some 38,000 compounds screened, about 1,200 (3.2%) showed an effect of 50% or more. The median lay at about -58%. This is one part of a sample in which strong results are shown more often than they occur.

system: Plasmodium falciparum; assay: Calibr Malaria Delayed Death Assay SOP; type: functional, organism-based; design: scale not given: in the data most compounds retested in dose-response had high values; conditions: concentration 4.99e-06 (unit not given; other assays of the set use mol/L)

In order of falling “Percent Effect” value:
1. Cl.N#Cc1ccc(CNCC2(c3ccccc3)CCOCC2)cc1  82.55%
2. COc1ccccc1C1(CNCc2cccc(O)c2)CCOCC1  82.33%
3. CN1CC[C@H](N(Cc2ccccc2)CC2CC2)C[C@H](O)C1  80.63%
4. O=S1(=O)c2ccccc2OCC2(CCN(CCO)CC2)CN1CC1CC1  76.86%
5. CN1CCN(Cc2ccccc2CNC(=O)c2cc(Br)ccc2F)CC1  76.59%
6. CN1CCN(Cc2ccccc2CNC(=O)c2ccc(Cl)cc2F)CC1  76.33%
7. COc1ccccc1C1(CNCc2ccc(C#N)cc2)CCOCC1  76%
8. CCC(CNC1CCN(C(=O)N(C)C)CC1)Oc1ccccc1C (stereo unspecified)  72.22%
9. CN1CC[C@H](N(Cc2ccccc2)Cc2ccccc2)C[C@H](O)C1  71.85%
10. COc1ccccc1C1(CNCc2ccc([S+](C)[O-])cc2)CC1 (stereo unspecified)  68.71%
11. O=C(c1cc(-c2ccn(CC3CC3)n2)n2ccccc12)N1CCOCC1  67.86%
12. COc1ccccc1C1(CNCc2cccc(C#N)c2)CCOCC1  66.05%
13. CN1CCN(Cc2ccccc2CNC(=O)c2cc(Cl)ccc2F)CC1  65.2%
14. Cc1cc(NC(=O)NC(C)CN2CCN(c3ccccc3)CC2)on1 (stereo unspecified)  58.09%
15. COCC1CC2(CCN(Cc3ccoc3)CC2)CN1Cc1ccccn1 (stereo unspecified)  55.13%
16. Cc1cc(N(C)CCN(C)C2CCCC2)n2nc(C)cc2n1  53.42%
17. CN1CC2(CCN(CC3CC3)CC2)COc2ccccc2S1(=O)=O.O=C(O)C(F)(F)F  52.41%
18. CN1CCN(C(CNC(=O)c2ccc(Cl)cc2F)c2cccs2)CC1 (stereo unspecified)  51.8%
19. CCC(CNC1CCN(C(C)=O)CC1)Oc1cccc(C)c1 (stereo unspecified)  51.47%
20. CCC(CNC1CCN(C(C)=O)CC1)Oc1ccccc1Cl (stereo unspecified)  48.49%
21. CN1CCN(Cc2ccccc2CNC(=O)c2ccc(Br)cc2F)CC1  47.71%
22. C[C@@H]1CN(CCC(=O)NCc2ccccc2Cl)C[C@@]1(O)C1CC1  46.32%
23. CN1CCN(Cc2ccccc2CNC(=O)c2ccc(Br)cc2)CC1  45.05%
24. CN1CC[C@H](N(Cc2ccccc2)C2COC2)C[C@H](O)C1  43.99%
25. COCC1CC2(CCN(CC3CC3)CC2)CN1Cc1ccccn1.O=C(O)C(F)(F)F.O=C(O)C(F)(F)F (stereo unspecified)  39.61%
26. Cc1cc(C)nc(N(C)CCN(C)C2CCCC2)n1  27.63%
27. COc1ccc(CN(C)Cc2cccc(C#N)c2)c(OC)c1  25.49%
28. CN1CCC(N(C)CCC(=O)N2CCC(CCc3ccccc3)CC2)C1 (stereo unspecified)  17.74%
29. COc1ccc([C@@H]2NC(=O)N[C@H]3OCCC[C@H]32)cc1  13.26%
30. Cc1nnc(NCC2(c3ccccc3)CCOCC2)c(C#N)c1C  3.02%
31. CCOCC1CC2(CCN(C(=O)c3ccc4ccccc4n3)CC2)CO1.O=C(O)C(F)(F)F (stereo unspecified)  2.806%
32. CN1CC[C@H](N(C)Cc2ccccc2)C[C@H](O)C1  2.065%
33. Cc1ccc(OCCC(=O)N2CCCC(n3nc(C)nc3C)C2)cc1 (stereo unspecified)  0.003662%
34. CCCNC(=O)CCC(=O)n1nc(C)c2ccccc21  -0.03666%
35. Cc1ccc(CCNC(=O)Cn2nc(C)n(Cc3ccccc3)c2=O)s1  -1.162%
36. CC(=O)N(Cc1noc(C2CC2)n1)C1CCN(Cc2ccccn2)C1 (stereo unspecified)  -1.635%
37. COCC1CC2(CCN(Cc3nccs3)CC2)CN1Cc1ccccn1.O=C(O)C(F)(F)F.O=C(O)C(F)(F)F.O=C(O)C(F)(F)F (stereo unspecified)  -3.583%
38. CN1CCC/C1=N\S(=O)(=O)c1ccc(NC(=O)c2ccsc2)cc1  -6.415%
39. Oc1cccc(CNCCC2CCCO2)c1 (stereo unspecified)  -6.783%
40. COCCN1CCC2(CC1)COc1ccccc1S(=O)(=O)N(C)C2  -7.731%
41. CCc1ccc(C(=O)N2CCN(CC(O)CC)CC2)o1 (stereo unspecified)  -8.781%
42. Cc1cccc(C)c1OC1CN(C(=O)C2CCN(C(=O)N(C)C)CC2)C1  -10.34%
43. Cc1cc(NC(=O)CN(c2ccccc2)C(C)C)on1  -10.54%
44. CC(OCC1CC1)C(=O)NCCC(=O)Nc1ccccn1 (stereo unspecified)  -13.51%
45. COc1cc(OC)c(CNC(=O)NCc2ccc(C#N)cc2)c(OC)c1  -15.69%
46. Cn1ccnc1CN1CCN(CC(=O)NCc2ccccc2F)CC1  -19.05%
47. CCN1CC2(CCN(C(=O)N(C)C)CC2)COc2ccccc2S1(=O)=O  -20.19%
48. Cc1cc(CN2CCN(C(=O)C(C(C)C)n3cncn3)CC2)no1 (stereo unspecified)  -20.49%
49. COCC1CN(C(=O)Cc2cccs2)Cc2nnn(CC3CC3)c21 (stereo unspecified)  -20.67%
50. c1ccc(CCCN2CCOC(Cn3cccn3)C2)cc1 (stereo unspecified)  -23.01%
51. Cc1nc(CNC(=O)NC2CCCN(c3ncccn3)C2)cs1 (stereo unspecified)  -24.32%
52. CNC(=O)c1ccc(CNC(=O)c2ccc(Cl)cc2F)cc1  -28.69%
53. CN1CC2(CCN(C(=O)C3CCC3)CC2)COc2ccccc2S1(=O)=O  -31.54%
54. CCC(=O)N1CCC2(CC1)COc1ccccc1S(=O)(=O)N(C)C2  -32.01%
55. CCCN1CCC2(CC1)COc1ccccc1S(=O)(=O)N(CC1CC1)C2.O=C(O)C(F)(F)F  -32.31%
56. CSc1ccc(OCCN2CCNC(=O)C2C)cc1 (stereo unspecified)  -33.67%
57. COc1ccccc1C1(CNc2cn[nH]c(=O)c2Cl)CCOCC1  -35.38%
58. CN(Cc1nnc(C2CC2)n1C)S(=O)(=O)Cc1ccccc1F  -39.05%
59. CCc1nc(CC(=O)N2CCCC2c2c(C)nn(C)c2OC)cs1 (stereo unspecified)  -39.25%
60. O=C(NCc1ccccc1CN1CCOCC1)c1ccc(Br)cc1F  -44.16%
61. CN(C)C(=O)CN1CCC2(CC1)COc1ccccc1S(=O)(=O)N(C)C2.O=C(O)C(F)(F)F  -44.68%
62. O=C(NCC(c1cccs1)N1CCOCC1)c1ccc(F)cc1Cl (stereo unspecified)  -47.97%
63. CN(C)c1ccc(C(=O)NCC2(c3ccccc3)CCOCC2)cc1  -48.74%
64. COCCOCC(=O)Nc1ccccc1F  -49.03%
65. Cc1cc(NC(=O)N(C)CCN2CCN(c3ccccc3)CC2)on1  -52.94%
66. O=C(O)C(F)(F)F.O=C(O)C(F)(F)F.c1coc(CN2CCCn3c(CN4CCOCC4)nnc3C2)c1  -56.94%
67. O=C(O)C(F)(F)F.OCCN1CCC(F)(F)C2(CCN(c3cnccn3)C2)C1 (stereo unspecified)  -58.35%
68. CCn1nc(C)c2ccn(CC(=O)NCC3CCCO3)c(=O)c21 (stereo unspecified)  -59.75%
69. COc1cccc(N2CCC(CNCc3cccc(C#N)c3)C2)c1 (stereo unspecified)  -60.34%
70. Nc1ncc(C(=O)N2CCN(c3nccs3)CC2)cc1Cl  -61.47%
71. COC(=O)c1cc2c(=O)n(C3CC3)ccc2nc1C  -61.53%
72. Cn1ccc(C(=O)NCc2ccccc2CN2CCCCC2)cc1=O  -63.4%
73. COc1ccc(CN2CCC3(CC2)CC(c2cccnc2)CO3)cc1.O=C(O)C(F)(F)F.O=C(O)C(F)(F)F (stereo unspecified)  -68.03%
74. CC(OCC(F)(F)F)C(=O)N1CCOCC1 (stereo unspecified)  -69.84%
75. O=C(O)C(F)(F)F.O=C(O)C(F)(F)F.O=C(c1ccnnc1)N1CCN(Cc2cccnc2)c2ncccc2C1  -70.53%
76. CC1CCN(C(CNC(=O)CCn2cccn2)c2cccs2)CC1 (stereo unspecified)  -77%
77. CCSc1ccc(C(=O)NCCc2nnc(-c3ccco3)[nH]2)cn1  -77.1%
78. COc1ccccc1C1(CNc2ccc(C(=O)N(C)C)cn2)CC1  -78.51%
79. O=C(O)c1cc(-c2ccn(CC3CC3)n2)n2ccccc12  -79.58%
80. CC(C)NC(=O)CN1CCCNCC1  -82.69%
81. COc1ccccc1C1(CNc2ncc(S(N)(=O)=O)s2)CC1  -83.98%
82. COc1cc(CNc2cc(N3CCCC3CO)ncn2)ccn1 (stereo unspecified)  -84.2%
83. Cl.Nc1cccnc1N1CCCCCC1  -85.39%
84. Cc1nn(C)c(C)c1C1COCCN1c1ncncc1Br (stereo unspecified)  -86.62%
85. COc1ccc(OC)c(Nc2nc3c(C)nn(C)c3c(=O)n2C)c1  -88.36%
86. O=C(c1cc(-c2ccn(CC3CC3)n2)n2ccccc12)N1CCCO1  -90.15%
87. CCOc1ccc(-c2c(C#N)c(N)nc3c2COCC3)cn1  -92.51%
88. CS(=O)(=O)C1(CNCc2cccc(-n3cccn3)c2)CCOCC1  -93.15%
89. O=c1[nH]c(CN2CCOC(Cn3cccn3)C2)nc2ccccc12 (stereo unspecified)  -93.34%
90. O=C(COc1ccccc1NCc1ccc(F)cc1)N1CCOCC1  -94.22%
91. O=C(Nc1ccccc1)N1C[C@H]2C[C@H](C(=O)N3CCOCC3)[C@@H](C1)O2  -95.7%
92. O=C(c1ccco1)N1C[C@H]2CN(Cc3cccc(F)c3)C(=O)[C@H]2C1  -97.73%
93. NC(=O)CCN(CC(=O)NCc1ccccn1)c1ccc(F)cc1  -98.56%
94. Cc1nc(C)n(C2CCCN(C(=O)CCCNc3ncccn3)C2)n1 (stereo unspecified)  -99.16%
95. CN(CC1CC1)C(=O)CN(Cc1cccc(O)c1)C1CCC(O)CC1 (stereo unspecified)  -102.5%
96. O=C(CNC(=O)N1CCN(c2cccc(Cl)c2)CC1)Nc1ccccn1  -109.2%
97. Cc1cc(N(C)CCN(C)C)n2nc(C)cc2n1  -114.6%
98. COCC(=O)N1CCC(Oc2cccc(C)c2)CC1  -129.3%
99. CN(C)c1ccc(C(=O)N2CCCC2c2cnn(C)c2)cn1 (stereo unspecified)  -130.6%
100. CCC(CNS(C)(=O)=O)Oc1ccccc1C (stereo unspecified)  -141.4%
101. CCn1cnnc1CNC(=O)c1cc(F)ccc1OC  -155.2%
